High-throughput results from PubChem BioAssay.
In the library only some 9% were active in any assay of this set; here they are far more common.
Lamin A splicing: LMNA splicing modulation; HeLa LMNA splicing GFP/RFP minigene ratio, 48 h; Potency, µM (highest dose often 46.1 µM), usual class: inhibitors; 200,000 compounds, 0.01% hits; active = well fitted inhibition curve with a large enough effect in the signal ratio, with a control signal flat, not every such curve was filed as active; inconclusive = small, poorly fitted or top-dose-only effect, or effect the other way, or a change in a side signal; the % refers to the signal ratio
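S3 HeLa stable clones carrying a lamin A-EGFP splicing minigene plus DsRed2 were seeded at 600 cells/well in Opti-MEM with 2% FBS, pin-dosed and incubated 48 h at 37°C. Acumen cytometry (488 nm) gave the GFP/RFP total-intensity ratio.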
HPGD inh: HPGD (human) dehydrogenase inhibition. P15428. purified HPGD, NADH fluorescence kinetic, PGE2 substrate. Potency, µM, actives largely listed as inhibitors. 150,000 compounds, 4.3% hits. AID 894; active = well fitted inhibition curve with a large enough effect, not every such curve was filed as active; inconclusive = small, poorly fitted or top-dose-only effect, or another doubt; inactive = no such curve, though single readings can be large or run the other way
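NADH formation kinetics: reaction with 30 uM PGE2 and 1 mM NAD+ (final), 20 nM enzyme, Tris-HCl pH 8 with Tween 20, after 15 min compound preincubation at room temperature. Fluorescence change, last versus first of five reads.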
KinaseGlo FLuc: Kinase-Glo luciferase inhibition (counter-screen); 200,000 compounds, 0.28% hits; Potency, µM (doses to about 38.3 µM), hits mostly inhibitors; Kinase-Glo luciferase, ATP luminescence, 8 min; Q27757; AID 1379; note: nearly all actives have a fitted effect of over 60% in size
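Light output from Kinase-Glo luciferase with luciferin and 10 uM ATP in 50 mM imidazole pH 7.2, KCl, MgCl2, Tween 20, BSA; compound pin-delivered, 8-min ambient incubation, then luminescence read.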
HttQ103 aggreg: reduces HttQ103-GFP aggregates in PC12 cells. Potency, µM (highest dose often 46.1 µM), actives largely listed as inhibitors. 220,000 compounds, 1.1% hits. PC12 HttQ103-GFP aggregates, Acumen cytometry, 40 h; note: nearly all actives have a fitted effect of over 60% in size
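Using laser scanning cytometry, GFP-positive aggregates were counted after lysis of PC12 cells induced with 100 nM tebufenozide to express HTT exon 1 Q103–GFP. Compounds were tested in titration.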
HTT ATP protect: cytoprotection in Huntington HTT-Q103 PC12 cell model; PC12 HTT-Q103 induced, cytoprotection, ATP luminescence, 40 h; Potency, µM (titrated, usually from 56.4 µM), usual class: activators; 230,000 compounds, 0.14% hits; note: nearly all actives have a fitted effect of over 45% in size
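ATP quantification (ATPlite) reports survival of PC12 cells in which tebufenozide, 100 nM final, switches on Htt exon 1 with 103 glutamines linked to GFP; compounds are titrated.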
ALDH1A1 block: ALDH1A1 (human) enzyme inhibition. P00352. Purified ALDH1A1, NADH fluorescence, propionaldehyde substrate. Potency, µM (titrated, usually from 75.3 µM), usual class: inhibitors. 220,000 compounds, 7.3% hits. AID 1030; active = well fitted inhibition curve with a large enough effect, not every such curve was filed as active; inconclusive = small, poorly fitted or top-dose-only effect, or another doubt; inactive = no such curve, though single readings can be large or run the other way
Target sequence (P00352 whole entry, looked up): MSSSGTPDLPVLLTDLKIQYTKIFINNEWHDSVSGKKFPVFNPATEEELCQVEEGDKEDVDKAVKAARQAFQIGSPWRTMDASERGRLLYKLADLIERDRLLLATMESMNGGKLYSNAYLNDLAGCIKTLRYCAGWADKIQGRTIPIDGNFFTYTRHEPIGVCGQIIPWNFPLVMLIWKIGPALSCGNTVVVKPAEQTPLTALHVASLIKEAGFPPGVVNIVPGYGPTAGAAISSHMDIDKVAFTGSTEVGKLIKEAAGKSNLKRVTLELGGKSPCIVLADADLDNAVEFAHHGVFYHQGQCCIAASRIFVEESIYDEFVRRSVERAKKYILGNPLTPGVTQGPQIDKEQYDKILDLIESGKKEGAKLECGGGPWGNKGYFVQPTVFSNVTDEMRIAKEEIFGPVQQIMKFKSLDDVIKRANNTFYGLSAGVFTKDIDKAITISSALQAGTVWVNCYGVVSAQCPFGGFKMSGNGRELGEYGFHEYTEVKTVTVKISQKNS
A number is an active result; – = inactive; ? = inconclusive; · = no result given; [ ] = remark or other dose. Unless noted, calls come from the whole dose curve; as a rule, active = well fitted curve in the direction sought with a large enough effect; inconclusive = small, poorly fitted or top-dose-only effect, or another doubt; inactive = no such curve, though single readings can be large; an effect the other way counts as inactive or inconclusive.

SMILES	Lamin A splicing	HPGD inh	KinaseGlo FLuc	HttQ103 aggreg	HTT ATP protect	ALDH1A1 block
COC(=O)c1scc(C)c1NC(=O)Nc1ccccc1	–	–	–	–	–[10 µM]	–
Cc1ccc(S(=O)(=O)Nc2cc(-c3nn(C)c(=O)c4ccccc34)ccc2N2CCOCC2)cc1	?	?	–	?	–	22µM
CCc1ccc(S(=O)(=O)NC(=S)Nc2ccccc2)cc1	·	·	·	–	?	31.6µM
Cc1c(/C(O)=C2/C(=O)C(=O)N(Cc3cccnc3)C2c2ccccn2)cnn1-c1ccccc1 (configuration not stated)	–	·	–	–	–	?
C[C@](N)(C(=O)O)c1ccc(-c2nn[nH]n2)cc1	·	–	–	·	–	15.8µM
Cc1cccc(NC(=S)NNC(=O)c2cc3c(s2)CCC(C)C3)c1C (configuration not stated)	?	–	–	–	·	6.3µM
Cc1cc(C)cc(N(CC(=O)NCCSCc2ccccc2)S(C)(=O)=O)c1	·	·	–	–[9.22 µM]	–[10 µM]	–
S=C(N=Nc1ccccc1)NNc1ccccc1	–	?	–	–	·	11µM
CCCn1c(SCC(=O)Nc2sc(C)c(C)c2C#N)nnc1C(C)C	–	·	·	?	–	2.8µM
O=C(Nc1ccccc1C(=O)O)c1cccc(NC(=O)c2ccc(Br)o2)c1	–	–	–	–	–[10 µM]	?
COc1ccc(Cc2nn3c(-c4cc(OC)c(OC)c(OC)c4)nnc3s2)cc1	?	22µM	–	–	–[10 µM]	11µM
Cc1cc(C)c2c(CN3CCN(Cc4ccc5c(c4)OCO5)CC3)cc(=O)oc2c1	?	–	–	–	–[0.074 µM]	12.6µM
Cc1ccc(C(C)C)cc1S(=O)(=O)NCc1cccnc1	–	–	–	?	–[10 µM]	20µM
COC(=O)C1=C(C(C)=O)C(c2ccc(C(=O)OC)cc2)n2nnnc2N1 (configuration not stated)	–	–	–	–[9.22 µM]	–	–
CSc1ccccc1NC(=O)CN1CCN(Cc2ccccc2)CC1	–	·	–	–	–	–
Cc1ccc2nc(C)c(C(=O)N/N=C/c3ccc(N4CCOCC4)cc3)cc2c1	–	?	–	–	–[10 µM]	?
O=C(NNC(=S)Nc1ccc(F)c(Cl)c1)c1ccccc1Br	?	·	–	?	–[10 µM]	13µM
COc1ccc(-c2oc3cc(O)c(OC)c(O)c3c(=O)c2OC)cc1	·	·	·	–[9.22 µM]	–[10 µM]	·
O=C(Nc1cccc2ccccc12)c1ccccc1NS(=O)(=O)c1cccc2cccnc12	–	–	–	–	–[10 µM]	–
CC(C)c1ccc(C2NC(=S)NC3=C2C(=O)CCC3)cc1 (configuration not stated)	?	–	–	–	–[10 µM]	4µM
Cc1nc2sc3c(c2c2nc(-c4ccco4)nn12)CC(C)(C)OC3	·	·	·	·	–[0.074 µM]	·
CC1(C)CC(=O)C(C(N)=NC(=O)c2ccc([N+](=O)[O-])cc2)=C(O)C1	·	·	–	–	–	–
C(=N\Nc1nc(N2CCCCC2)nc(N2CCCCC2)n1)/c1c[nH]c2ccccc12	·	·	–	–[9.22 µM]	–[10 µM]	–
Cc1cc(N2CCCCC2)nc(-c2ccc(Br)cc2)n1	·	·	–	–	–[10 µM]	–
O=C(CN1CCCC1)N1CCCc2c1c(=O)oc1ccc(OCc3ccccc3)cc21	?	?	–	?	–	?
CCOC(=O)C(=O)Nc1ccc(OCc2ccccc2)cc1	–	·	–	–[9.22 µM]	–[10 µM]	25µM
CC1=C(C(=O)NCc2ccccc2F)C2(CCCCC2)OC1=O	–	·	·	·	·	·
